# Compounds with a hit are over-represented: about 6.6% of the library has one in this group of screens.
# BoNT-A LC inh2 – BoNT/A light chain protease inhibitors, primary screen, biochemical, flow cytometry, MLPCN library. multiplex microsphere protease substrate cleavage. Botulinum neurotoxin type A light chain protease (Clostridium botulinum A str. ATCC 3502). inhibition, % at 10 µM. 360,000 compounds, 0.17% hits; further: plate controls were buffer without enzyme for full effect and enzyme alone for no effect
# Mtb FBA inh – Mtb FBA enzyme inhibitors, primary screen, biochemical, fluorescence, strain H37Rv; Fructose-bisphosphate aldolase (Mycobacterium tuberculosis (strain ATCC 25618 / H37Rv)), …; purified M. tuberculosis FBA, fluorescence read-out; inhibition, % at 1 µM; 360,000 compounds, 2.3% hits; in the data active means inhibition above about 27%;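 further: 0% = vehicle and 100% = reference inhibitor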
# Target sequence (P9WQA3 whole entry, looked up): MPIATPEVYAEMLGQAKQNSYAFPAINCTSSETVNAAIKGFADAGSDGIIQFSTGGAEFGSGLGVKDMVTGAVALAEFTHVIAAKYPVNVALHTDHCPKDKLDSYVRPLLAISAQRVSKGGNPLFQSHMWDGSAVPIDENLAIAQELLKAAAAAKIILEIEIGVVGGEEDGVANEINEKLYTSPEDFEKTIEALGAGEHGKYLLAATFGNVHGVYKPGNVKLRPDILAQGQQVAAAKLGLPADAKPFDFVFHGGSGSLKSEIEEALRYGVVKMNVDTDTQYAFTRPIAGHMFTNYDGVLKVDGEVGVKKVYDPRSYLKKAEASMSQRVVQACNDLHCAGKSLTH
# BoNT-F LC inh – BoNT/F light chain protease inhibitors, primary screen, biochemical, flow cytometry, MLPCN library; inhibition, % at 10 µM; Multiplex microsphere protease cleavage assay; 360,000 compounds, 0.22% hits; Botulinum neurotoxin type F light chain protease (Clostridium botulinum); AID 588497, 2011; in the data active means inhibition above about 35%, passing the limit was not always enough; further: plate controls were buffer without enzyme for full effect and enzyme alone for no effect
# Autofluor counter – counter-screen for toxin protease inhibitors: compound fluorescence; compound autofluorescence counterscreen, microsphere flow cytometry; stronger effect = higher value; fluorescence intensity (test concentration not listed); 360,000 compounds, 3.1% hits; AID 624483; in the data active means fluorescence intensity above about 16000
# Anthrax LF inh2 – Bacillus anthracis LF protease inhibitors, primary screen, biochemical, multiplex microsphere, MLPCN library; multiplex microsphere protease cleavage assay; inhibition, % at 10 µM; 360,000 compounds, 0.12% hits; AID 588501, 2011; further: plate controls were buffer without enzyme for full effect and enzyme alone for no effect
# GDH-TPI counter – GDH-TPI coupling enzyme inhibitors, primary screen, artefact control for M. tuberculosis FBA inhibitor project, biochemical, absorbance, full deck; GDH-TPI coupled enzyme counterscreen, NADH absorbance; inhibition, % at 4.8 µM; 360,000 compounds, 1.2% hits; in the data active means inhibition above about 30%;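 further: 0% = DMSO wells and 100% = wells lacking the enzyme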
# The depositor's hits bear a star; ? = inconclusive; . = no result given; + = active, no number. Unless noted, no stated cut-off is given here; in the data, active means inhibition above about 30%; inconclusive means no clear call, values can overlap the other calls; inactive means below that.
SMILES,BoNT-A LC inh2,Mtb FBA inh,BoNT-F LC inh,Autofluor counter,Anthrax LF inh2,GDH-TPI counter
COc1ccc(C(C)(O)c2nc(-c3cccc(C(C)C)c3)cs2)cc1 (stereo unspecified),-0.2,-2.3,2.2,3655,-2.4,-6.2
CC(=O)N1c2ccc(S(=O)(=O)N3CCC(C(=O)NC(C)c4ccccc4)CC3)cc2CC1C (stereo unspecified),-0.2,-0.9,-1.8,6147,-1.6,-2.4
CCN(CC)S(=O)(=O)c1ccc(C(=O)NCC(=O)NCc2ccc3c(c2)OCO3)cc1,-0.6,3.5,0.8,6912,2.6,17.7
C(/C=C/c1ccccc1)=N/N1CCN(c2ccccc2)CC1,?,1.4,-9.7,17556*,-3.9,26.6
CNc1oc(-c2cccc3ccccc23)nc1C#N,0.0,+,-0.4,3241,-4.6,12.9
COc1cc(NC(=O)c2ccco2)c(C(=O)OCC(=O)c2c[nH]c3ccccc23)cc1OC,-0.1,20.4,0.9,2753,1.0,12.4
COCCn1c(-c2ccc(C#N)cc2)nc2c1c(=O)[nH]c(=O)n2Cc1ccccc1,-0.2,+,-3.1,4575,0.7,-4.8
CCOC(=O)c1c(NC(=S)NC(C)=O)sc(C)c1C,-0.1,0.3,-3.1,2286,-0.5,20.6
CCOC(=O)C1(S(=O)(=O)c2ccc(Cl)cc2)CCN(Cc2ccc(Cl)cc2)CC1,0.9,-1.3,-0.7,23017*,-5.8,-5.1
CN1CCN(/C=N/c2c(C#N)cnn2Cc2ccccc2)CC1,?,1.4,-2.6,20606*,-5.2,-1.8
O=c1oc2c(CN3CCOCC3)c(O)ccc2c2ccccc12,0.7,-3.8,7.6,2644,-5.5,5.0
Nc1nnc(SCc2ccccc2)n1-c1ccccc1,?,-5.6,9.2,17516*,-13.0,-11.7
CCCCN1C(=O)C(=O)N(CC(=O)NC2CCCc3ccccc32)C1=O (stereo unspecified),-0.7,-8.2,-6.8,4897,-3.4,-6.9
OC[C@@H]1CN(Cc2ccc3c(c2)OCO3)C[C@H](n2cnc3c(NCc4ccncc4)ncnc32)O1,-0.2,-4.1,0.7,3510,0.3,-3.1
CCc1ccc(C(=O)N2CCCC2)s1,?,-2.4,-3.1,16597*,-0.7,22.3
Cc1ccc(CNC(=O)CCC2CCCN(Cc3c(C)nn(C(C)C)c3C)C2)o1 (stereo unspecified),-0.3,1.2,-4.0,2581,-0.3,11.7
O=C(N/N=C/c1ccsc1)c1c[nH]c2ccccc12,-0.3,2.0,7.8,5572,0.1,9.0
N#Cc1nc(-c2ccc(OCc3ccc(Cl)cc3)cc2)oc1N1CCC(C(N)=O)CC1,-0.3,8.9,-3.3,5242,-5.2,1.1
CSCCC1NC2(C(=O)Nc3c(Cl)cccc32)[C@@H]2C(=O)N(C3CCCC3)C(=O)[C@H]12 (stereo partly specified),1.8,2.4,2.4,21812*,-2.1,-9.7
Cc1nn(Cc2ccc(Cl)cc2)c(=O)n1N(C)c1ncc(C(F)(F)F)cc1Cl,-0.1,-0.6,-20.0,4712,-4.6,1.2
O=C(N/N=C/c1ccc(N2CCOCC2)cc1)c1ccc(NS(=O)(=O)c2cccs2)cc1,0.0,6.3,1.3,3951,-2.7,35.3*
C=C(c1ccc2nc(NC(=O)OC)[nH]c2c1)c1cccs1,-0.6,1.8,-14.0,4532,-3.0,-5.2
CC[C@H](NC(=O)CC[C@H]1O[C@@H](n2cnc3c(NC(=O)c4ccccc4)ncnc32)[C@H](O)[C@@H]1O)c1ccccc1,0.3,-0.5,2.6,5598,1.3,.
Cc1ccc(S(=O)(=O)C(CCC(=O)c2ccc(Cl)cc2)C(N)=O)cc1 (stereo unspecified),-4.1,-1.1,-7.1,21117*,1.3,-11.5
O=C(N/N=C/c1c[nH]c2ccccc12)c1cccc(O)c1,0.1,-2.5,-14.1,3702,-7.5,5.9
SMILES,BoNT-A LC inh2,Mtb FBA inh,BoNT-F LC inh,Autofluor counter,Anthrax LF inh2,GDH-TPI counter
CCOC(=O)c1nnn(-c2ccccc2)c1C,?,1.4,-7.0,24310*,-0.8,1.2
Cc1cccc(OCc2nnc(SCC(=O)O)n2-c2ccccc2)c1,0.2,0.6,?,3828,10.0,-11.7
Cc1cc(OC(C)C(=O)NCC2CCC(C(=O)O)CC2)c2c(C)c(Cc3ccccc3)c(=O)oc2c1 (stereo unspecified),-0.1,21.7,-4.8,4130,-0.7,9.8
O=C(Nc1ccc2nn(-c3ccccc3)nc2c1)c1ccco1,1.7,15.6,0.4,4598,-0.6,32.7*
Clc1ccc(-c2nc3ncccn3c2Cl)cc1,1.4,+,1.6,4260,-1.4,13.9
CCOC(=O)c1c(/N=C/c2c(O)n(-c3ccc(F)cc3)c(=S)[nH]c2=O)sc2c1CCCC2,101.4*,5.0,43.2*,11434,56.4*,13.4
OCCC1CN(Cc2ccon2)CCN1Cc1ccc(F)c(F)c1 (stereo unspecified),0.1,-0.5,-5.1,4156,-2.0,-1.8
O=C(Nc1ccc2nc(-c3ccco3)c(-c3ccco3)nc2c1)N1CCN(c2ccccn2)CC1,41.2*,2.2,14.8,5771,19.8,15.9
COC(=O)c1c(N)n(-c2ccc(NC(C)=O)cc2)c2nc3ccccc3nc12,-0.4,108.9*,?,4957,-2.9,18.9
O=C(NCc1ccccc1)c1ccc(NC(=O)C2CCC2)cc1,0.3,0.3,3.0,2813,-0.7,8.5
CN(Cc1ccccc1)Cc1nc2c([nH]1)c(=O)[nH]c(=O)n2C,-0.9,-1.8,-2.1,16968*,-3.2,6.3
COc1ccc(-c2cc(CCCC(=O)NCCc3ccc(OC)cc3OC)no2)cc1,-2.4,0.9,-2.4,24435*,-2.1,6.3
COc1ccccc1NC(=O)NC(N)=O,0.2,-1.9,-3.4,21653*,-0.2,27.9
CCCCNC(=O)CCCn1c(=S)[nH]c2cc3c(cc2c1=O)OCO3,?,1.1,-2.6,20235*,-3.0,8.9
COc1ccc(/C=C/C(=O)Nc2ccc(-n3nncc3-c3ccc(OC)c(OC)c3)cc2)cc1OC,-0.1,-3.4,-4.4,2525,-2.7,35.7*
O=S(=O)(c1ccccc1)c1cnn(-c2ccccc2)c1-c1ccc(Cl)cc1,?,2.9,-1.9,22953*,-2.0,13.3
CCCSc1nc2c(c(=O)n(C)c(=O)n2C)n1C,-8.2,0.9,-3.9,3002,-8.0,5.3
Cc1nnc(-c2cccc(Br)c2)c2cn(-c3ccccc3)nc12,14.7,-2.7,27.2,32979*,7.9,-5.7
COc1ccccc1OCC(=O)NCc1ccco1,-0.4,-0.5,1.0,10212,-11.4,3.4
Cc1ccc(C(=O)c2ccccc2C(=O)OCC(=O)NC(C)(C)C)cc1,0.5,0.2,-4.8,3266,-2.6,1.9
N#C/C(=C\C=C\c1ccccc1)c1nc(-c2ccc3c(c2)OCO3)cs1,52.5*,2.2,9.7,3363,20.6,14.3
COc1ccc(C(=O)c2sc3nc(C)cc(-c4cccs4)c3c2N)cc1OC,70.9*,-3.5,47.2*,7178,49.0*,13.7
